CCT modulator: cytosolic chaperonin activity modulation; activity change, % (concentration not given with the values), hits read low; 0.3% of 360,000 active; purified chaperonin ATPase assay, HTRF ADP detection, 30 min; in the data active = activity change below about -30%
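TRiC (40 or 20 nM final, by batch activity) in 30 mM Tris pH 7.4, 100 mM KCl, 5 mM MgCl2, 1 mM DTT was treated with compound at 76 uM single dose, then 10 uM ATP, 30 min at 37 °C. ADP was read by HTRF Transcreener.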
Mm-Cpn inhibitor: inhibitors of Methanococcus maripaludis chaperonin TRiC (MmCpn); purified Mm-Cpn ATPase, ADP Transcreener TR-FRET; Potency, µM (titrated, usually from 76.9 µM), usual class: inhibitors; 0.031% of 330,000 active; AID 504842; note: nearly all actives have a fitted effect of over 80% in size
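Quantitative HTS used 25 nM Mm-CPN and 10 uM ATP in magnesium/KCl Tris buffer, pH 7.4, with 1 mM DTT. Hydrolysis ran 30 min at 37°C; ADP was read by HTRF.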
GLP-1R agonist: GLP-1 receptor (human) agonism. P43220. HEK293 GLP-1R CRE-luciferase, luminescence, 4-6 h; cells express a hypersensitive GLP-1R form. Potency, µM (series often up to 45.6 µM), usual class: activators. 0.007% of 380,000 active
Target sequence (P43220 whole entry, looked up): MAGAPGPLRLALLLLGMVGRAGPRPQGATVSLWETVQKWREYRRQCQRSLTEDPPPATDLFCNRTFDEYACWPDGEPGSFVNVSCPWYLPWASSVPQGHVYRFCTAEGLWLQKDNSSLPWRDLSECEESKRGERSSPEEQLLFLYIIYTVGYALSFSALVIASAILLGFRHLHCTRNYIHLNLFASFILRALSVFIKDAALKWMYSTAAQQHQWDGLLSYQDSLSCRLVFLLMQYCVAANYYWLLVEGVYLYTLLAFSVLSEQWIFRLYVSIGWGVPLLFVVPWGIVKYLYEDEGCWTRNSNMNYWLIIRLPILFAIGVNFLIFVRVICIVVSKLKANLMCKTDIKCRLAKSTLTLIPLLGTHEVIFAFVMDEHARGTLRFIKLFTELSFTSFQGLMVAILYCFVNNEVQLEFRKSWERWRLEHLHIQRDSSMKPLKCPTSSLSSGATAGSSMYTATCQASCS
GLP1R inv ag: inverse agonists of human GLP-1 receptor; Potency, µM (titrated, usually from 38.3 µM), most hits filed as inhibitors; 1.6% of 410,000 active; HEK293 GLP-1R CRE-luciferase, luminescence, 24 h; GLP-1R form is constitutively active; P43220; note: nearly all actives have a fitted effect of over 55% in size
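Inverse agonists were sought by their lowering of basal cAMP reporter luciferase output in HEK293 cells stably carrying constitutively active human GLP-1R, after 24 h compound treatment.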
uPA surface inh: cell surface uPA generation inhibition. cell surface uPA generation assay, qHTS. Potency, µM (doses to about 38.3 µM), usual class: inhibitors. 0.31% of 330,000 active. AID 540303; active = well fitted inhibition curve with a large enough effect; inconclusive = small, poorly fitted or top-dose-only effect; inactive = no such curve, though single readings can be large or run the other way; tested in mouse RAW 264.7 cells; note: nearly all actives have a fitted effect of over 55% in size
GLP1R cytotox: cytotoxicity in counter-screen for GLP-1R inverse agonists | HEK293 cAMP-luciferase reporter cells, luminescence, 24 h | Potency, µM (titrated, usually from 38.3 µM), most hits filed as inhibitors | 0.13% of 410,000 active;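 note: loss of luciferase light is scored as toxicity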
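Compound-treated cells are incubated 24 hr at 37 deg C under 5% CO2 after a 12 hour attachment period, then luciferase detection reagent is added and luminescence is measured following 12 min at room temperature; lowered signal indicates toxicity.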
Numbers stand for hits; n = inactive; u = inconclusive; x = not tested or not shown; [ ] = remark or other dose. The list is not random: actives were taken first. Their share in the collection is about 2.2%. Unless noted, calls come from the whole dose curve; as a rule, active = well fitted curve in the direction sought with a large enough effect; inconclusive = small, poorly fitted or top-dose-only effect, or another doubt; inactive = no such curve, though single readings can be large; an effect the other way counts as inactive or inconclusive.

SMILES | CCT modulator | Mm-Cpn inhibitor | GLP-1R agonist | GLP1R inv ag | uPA surface inh | GLP1R cytotox
CCCCc1ccc(NC(=O)C2CCCC2)cc1 | n | x | n | 10µM | n | n
CC1CCCC(C)N1C(=O)CSc1nnc(C2CCCCC2)o1 (stereo not drawn) | n | n | n | 3.16µM | n | n
Cc1ccc(-n2nc3c(=O)n(CC(=O)NCCc4ccc(Cl)cc4)nc(C)c3c2C)cc1 | n | n | n | u | n | n
Fc1ccc(-n2ncc3c(NCCC4=CCCCC4)ncnc32)cc1 | x | x | x | n | x | n
CC(C)(C)NCC(O)COc1ccccc1C(C)(C)C (stereo not drawn) | n | n | n | 7.9µM | n | n
C=CCn1c(SCC(=O)O)nnc1-c1ccc(C(C)(C)C)cc1 | -31 | n | n | n | n | n
COC(=O)/C=C1/N/C(=N\c2nc(C)cc(C)n2)N(c2ccccc2)C1=O | n | n | n | n | n | n
COc1ccc(OC)c(NC(=O)CCCc2nnc3n(C(C)C)c(=O)c4sccc4n23)c1 | x | x | x | n | x | n
Cc1n[nH]c(C)c1S(=O)(=O)N(CC(=O)NCc1ccccc1Cl)c1ccc(C(C)C)cc1 | x | x | n | 10µM | x | n
Cc1ccc(CCNC(=O)Cn2ncc3c(=O)oc4ccccc4c32)cc1 | x | x | n | n | x | n
Cc1ccc(Nc2c(-c3ccccc3O)nc3ncccn23)cc1 | n | n | n | 10µM | n | n
C=CC(C)(C)c1c(O)c(CC=C(C)C)c(O)c2c(=O)c3ccc(O)c(O)c3oc12 | n | x | n | u | 11.2µM | u
Cn1nnnc1SCCNCc1ccc(OCc2ccccc2)cc1 | x | x | n | n | x | n
CN(C)c1cccc(C(=O)OCC(=O)Nc2ccccc2-c2ccccc2)c1 | n | n | n | n | n | n
COc1ccc(-n2c(-c3ccccc3F)nc3c(cnn3-c3ccc(C)cc3)c2=O)cc1 | x | x | x | 7.1µM | x | n
O=C(CN1C(=O)c2ccccc2S1(=O)=O)c1ccc2c(c1)OCCO2 | n | n | n | n | 2µM | n
CC(C(=O)NC(C)(C)C)N(Cc1cccs1)C(=O)CCN1CCc2ccccc21 (stereo not drawn) | n | n | n | 10µM | n | n
CN(C(=O)NCc1noc2ccccc12)c1cccc(Cl)c1 | x | x | x | n | x | n
COCCn1c(CCC(=O)Nc2ccc(C)c(Cl)c2)nc2cccnc21 | x | x | x | n | x | n
CC1=C(C(=O)OCc2ccc(C)cc2)C(c2ccccc2C(F)(F)F)CC(=O)N1 (stereo not drawn) | x | x | n | n | x | n
Cc1ccccc1C(=O)Nc1ccccc1OCc1cc(=O)n2ccccc2n1 | x | x | x | n | x | n
Cc1ccc(NS(=O)(=O)c2cc(NC(=O)c3ccc4c(c3)NC(=O)CS4)ccc2Cl)c(C)c1 | n | n | n | 2.51µM | n | u
O=C(CSc1nc2ccccc2c(=O)n1CC1CCCCC1)N1CCOCC1 | n | n | n | n | n | n
Cc1ccc(CN=c2c([N+](=O)[O-])nn(-c3ccc(Cl)cc3)n2O)cc1 | n | n | n | n | n | n
CCOC(=O)CC(=O)CSc1nc2c(sc(=S)n2-c2ccc(C)c(C)c2)c(=O)[nH]1 | n | n | n | 8.9µM | n | n
SMILES | CCT modulator | Mm-Cpn inhibitor | GLP-1R agonist | GLP1R inv ag | uPA surface inh | GLP1R cytotox
CCCCCCCCCCCCCCCCCCOP(=O)([O-])OC1CC[N+](C)(C)CC1 | x | x | n | x | x | x
C=CCN(c1ccccc1Cl)S(=O)(=O)c1cccc(C(=O)NCCc2ccc(OC)cc2)c1 | n | n | n | 4.5µM | n | n
CC(C)(C)NCC(O)COc1ccccc1C(=O)CCc1ccccc1 (stereo not drawn) | n | n[15.4 µM] | n | 11µM | n | u
CCc1nc(Oc2cccc(F)c2)c2oc3ccccc3c2n1 | x | x | x | n | x | n
CC(C)(C)c1nnc(NS(=O)(=O)c2ccccc2)s1 | x | x | n | x | x | x
COc1ccc(N2CCN(c3oc(/C=C/c4ccccc4OC)nc3C#N)CC2)cc1 | x | x | x | n | x | n
CCCCC(=O)OCc1cc(=O)n2nc(C3CCCCC3)sc2n1 | x | x | x | n | x | n
Cc1ccc(S(=O)(=O)N(CC(=O)N/N=C/c2ccco2)c2cc(Cl)cc(Cl)c2)cc1 | n | n | n | 6.3µM | n | u
O=C(Nc1ccc(Cl)c(Cl)c1)Nc1ccccc1C(=O)O | n | n | n | 5.62µM | n | n
COC(=O)c1[nH]c2ccccc2c1NC(=O)CN1CCN(c2cccc(OC)c2)C(C)C1 (stereo not drawn) | n | n | n | 10µM | n | n
Cc1nc(N2CCN(c3ccccn3)CC2)c2c(C)c(C(=O)Nc3ccc(Br)cc3C)sc2n1 | n | n | n | n | n | n
S=C(NCCC(c1ccccc1)c1ccccc1)Nc1cccc(Cl)c1 | n | n | n | 11.2µM | n | u
CN(C)CCCCOc1ccc(Br)cc1Cl | -59 | n | n | u | n | n
Cc1ccc(NC(=O)c2cc(S(=O)(=O)NC3CCCCC3)ccc2F)cc1Cl | x | x | x | 7.9µM | x | n
COc1ccc(CSc2nnc(Cc3sc(-c4ccccc4)nc3-c3ccccc3)o2)cc1 | n | 35.5µM | n | 10µM | n | n
CN1CCN(C(=O)/C(=C/c2cn(S(=O)(=O)N(C)C)c3ccccc23)NC(=O)c2ccccc2)CC1 | -39 | n | n | n | n | n
Cc1cccc(N2CCN(S(=O)(=O)c3c(C(=O)N4CCC(C)CC4)c(C)n(C)c3C)CC2)c1C | x | x | x | u | x | n
Cc1cccc2nc3ccccc3cc12 | n | x | n | n | n | n
Cc1cc2c(s1)c(C#N)c(C(=O)NCc1ccccc1F)n2C | x | n | x | x | x | x
CCC(=O)N1CCc2cc(S(=O)(=O)CCC(=O)NCc3ccc(C)cc3)ccc21 | n | n | n | n | n | n
CS(=O)(=O)c1cccc(C(=O)OCCCC(=O)c2ccccc2)c1 | n | n | n | n | n | n
CCOc1cc(CNCc2ccccc2)ccc1OCc1ccc(Cl)cc1 | n | n | n | 11µM | n | u
Cc1cc(OC(C)C(=O)N(Cc2ccc(N(C)C)cc2)Cc2ccco2)ccc1Cl (stereo not drawn) | x | x | x | n | x | n
CCc1ccccc1N(CC)C(=O)CCc1nc(-c2ccc(C)cc2)no1 | n | n | n | 8.91µM | n | n

Screens (PubChem BioAssay)
